Experimental data reported in PubChem BioAssay (NCATS).
Several values for one entry are separate records, joined by “and”; a condition that tells them apart may be missing. Equal entries are not always repeated. Records with an inconclusive call do not appear. Entries that show only a call come without a potency. Activity calls are given as the source filed them. Unless noted, the call rests on the fitted dose curve; in most records, active means well fitted curve in the direction sought with a large enough effect; inconclusive means small, poorly fitted or top-dose-only effect, or another doubt; inactive means no such curve, though single readings can be large; an effect the other way counts as inactive or inconclusive.

Key:
[1] = Cell Viability - LYMP2-020 (AID 986); further: nearly all actives have a fitted effect of over 55% in size
How it was run: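 Human lymphoblastoid LYMP2-020 cells (2500/well) preincubated 5 h at 37 C, then treated 24 h at 37 C. Viability measured as intracellular ATP by CellTiter-Glo luminescence after 30 min at room temperature; AC50 from Hill fits.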

[2] = Cell Viability - LYMP2-022 (AID 987); further: nearly all actives have a fitted effect of over 55% in size
How it was run: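 LYMP2-022 lymphoblastoid cells (2500/well, complete medium) were treated with compounds for 24 hours at 37 C; intracellular ATP was then read by CellTiter-Glo luminescence after 30 min at room temperature. AC50 values were derived from Hill-equation fits.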

[3] = Cell Viability - LYMP2-024 (AID 988); further: nearly all actives have a fitted effect of over 60% in size
How it was run: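 Human lymphoblastoid LYMP2-024 cells (2500/well) rested 5 hr, then treated with compound for 24 hr at 37 C in complete medium. Viability was measured as intracellular ATP by CellTiter-Glo luminescence. AC50 values came from Hill-equation fits.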

[4] = Cell Viability - LYMP2-026 (AID 989); further: nearly all actives have a fitted effect of over 50% in size
How it was run: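 Human lymphoblastoid LYMP2-026 cells, 2500/well, exposed to compound 24 h at 37 C in complete medium. Viability as intracellular ATP by CellTiter-Glo luminescence; AC50 from Hill fits of qHTS concentration-response.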

[5] = molecular target: Alpha-galactosidase A (Homo sapiens) (UniProt P06280); test: Counterscreen for Glucocerebrosidase Inhibitors: qHTS Assay for Human alpha-Galactosidase at pH 4.5 (AID 992)
Alpha-galactosidase A (Homo sapiens), sequence (P06280 whole entry, looked up): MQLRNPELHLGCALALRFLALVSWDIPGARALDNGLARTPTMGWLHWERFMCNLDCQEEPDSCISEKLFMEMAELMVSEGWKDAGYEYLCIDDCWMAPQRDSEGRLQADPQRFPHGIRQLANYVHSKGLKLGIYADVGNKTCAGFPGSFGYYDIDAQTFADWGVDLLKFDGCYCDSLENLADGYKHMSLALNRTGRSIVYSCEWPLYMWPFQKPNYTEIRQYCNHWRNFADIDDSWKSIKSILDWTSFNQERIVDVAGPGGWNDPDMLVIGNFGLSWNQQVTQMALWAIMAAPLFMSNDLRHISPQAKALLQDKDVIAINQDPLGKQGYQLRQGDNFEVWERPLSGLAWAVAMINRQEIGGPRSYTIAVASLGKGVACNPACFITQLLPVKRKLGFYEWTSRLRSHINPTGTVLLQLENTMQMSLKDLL
How it was run: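 Concentration-response curves (0.7 nM to 77 uM final) were modeled with the Hill equation to give AC50. Reactions: 2 nM enzyme, 80 uM fluorogenic alpha-galactoside, pH 4.5 citric acid buffer, 20 min, room temperature.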

[6] = Cell Viability - LYMP1-002 - Assay at 40 hr (AID 994); further: nearly all actives have a fitted effect of over 60% in size
How it was run: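 LYMP1-002 human lymphoblastoid cells (2500/well, complete medium) were treated with compounds for 40 hr at 37 C. Intracellular ATP was measured by CellTiter-Glo luminescence, and AC50 values came from Hill-equation fits of concentration-response data; tetraoctylammonium bromide was the positive control.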

[7] = Validation of Assay for Modulators of Lamin A Splicing (AID 1459; active means well fitted curve in the direction sought with a large enough effect in the signal ratio; the % refers to the signal ratio;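 further: cells exposed to compound for two days before reading; ratio rise marks activators and ratio drop marks inhibitors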)
How it was run: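 Splicing correction is reported by an EGFP-containing lamin A minigene in stably transfected S3 HeLa cells, while DsRed2 controls for viability and nonspecific signal. Cells are exposed to compounds for 48 hrs before the GFP over RFP ratio is taken.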

[8] = qHTS Assay for Lipid Storage Modulators (AID 1519; calls by dose curve); conditions: Drosophila S3 cells, BODIPY lipid droplet/cell ratio, laser cytometry, cells loaded with oleic acid; for activity change, negative = inhibition: at 57.5 µM (top of the series)
How it was run: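 Cells seeded at 5,000 per well were treated with compounds over a concentration series and loaded with oleic acid (400 uM, as added). Lipid droplet fluorescence (488 nm excitation, 500-530 nm channel) was read by laser-scanning cytometry and normalized to 20 uM Triacsin C.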

[9] = molecular target: DNA repair nuclease/redox regulator APEX1 (Homo sapiens) (UniProt P27695); test: qHTS Validation Assay for Inhibitors of the Human Apurinic/apyrimidinic Endonuclease 1 (APE1) (AID 1705;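 further: TAMRA fluorescence gain over two minutes as APE1 cuts a quenched THF abasic duplex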)
DNA repair nuclease/redox regulator APEX1 (Homo sapiens), sequence (P27695 whole entry, looked up): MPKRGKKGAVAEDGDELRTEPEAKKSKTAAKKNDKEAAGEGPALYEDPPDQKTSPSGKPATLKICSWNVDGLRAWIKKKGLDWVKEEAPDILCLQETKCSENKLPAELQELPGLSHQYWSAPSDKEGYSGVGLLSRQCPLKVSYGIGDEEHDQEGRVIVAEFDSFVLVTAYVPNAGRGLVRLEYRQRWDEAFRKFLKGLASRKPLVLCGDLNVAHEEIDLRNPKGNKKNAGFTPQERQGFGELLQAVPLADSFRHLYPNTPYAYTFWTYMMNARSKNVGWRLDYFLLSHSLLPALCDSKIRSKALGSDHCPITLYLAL
How it was run: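 Endonuclease activity of human APE1 is followed as dequenching when the enzyme incises a tetrahydrofuran abasic site in a short duplex labelled 5'-TAMRA/3'-BHQ-2 (50 nM final), after 15 min enzyme–compound preincubation at room temperature.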

[10] = Counterscreen for APE1 Inhibitors: Fluorescent Dye Displacement Validation Assay (AID 1707)
How it was run: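 Assay buffer: Tris-HCl pH7.5 with 50mM NaCl, 2 mM MgCl2, 0.01% Tween-20. Dye 250 nM, duplex 50 nM final. Readout: decrease in ThO endpoint fluorescence, 480 nm excitation, 540 nm emission.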

[11] = molecular target: Endonuclease 4 (Escherichia coli (strain K12)) (UniProt P0A6C1); test: Counterscreen for APE1 Inhibitors: qHTS Validation Assay for Inhibitors of Endonuclease IV (AID 1708)
How it was run: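 E. coli EndoIV at 2 nM final, preincubated 15 min at room temperature with compound, then 50 nM TAMRA/BHQ-2 THF abasic-site duplex added. Buffer: 50 mM Tris-HCl pH 7.5, 50 mM NaCl, 2 mM MgCl2, 1 mM DTT, 0.01% Tween-20. Kinetic fluorescence increase, third minus first read.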

[12] = qHTS for differential inhibitors of proliferation of Plasmodium falciparum line 7G8 (AID 1815);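 further: parasite growth measured after three days of incubation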
[13] = qHTS for differential inhibitors of proliferation of Plasmodium falciparum line GB4 (AID 1816); conditions: Potency: Plasmodium falciparum GB4 proliferation inhibition;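 further: parasite growth measured after 72 h incubation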
[14] = qHTS for differential inhibitors of proliferation of Plasmodium falciparum line 3D7 (AID 1876);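 further: parasite growth measured after three days of culture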
[15] = qHTS for differential inhibitors of proliferation of Plasmodium falciparum line D10 (AID 1877);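 further: parasites grown with compound for 72 h before DNA staining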
[16] = qHTS for differential inhibitors of proliferation of Plasmodium falciparum line Dd2 (AID 1882); conditions: Potency: Plasmodium falciparum Dd2 proliferation inhibition; further: nearly all actives have a fitted effect of over 65% in size
How it was run: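 Dd2-infected erythrocytes (0.3% parasitemia, 2.5% hematocrit final) incubated with compound 72 h at 37 C, 5% CO2; lysed with saponin/Triton buffer containing SYBR Green I, incubated overnight in the dark, then read by fluorescence (485/535 nm). Normalized to 0.29 uM artemisinin and DMSO.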

[17] = qHTS for differential inhibitors of proliferation of Plasmodium falciparum line W2 (AID 1883); conditions: Potency: Plasmodium falciparum W2 proliferation inhibition;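 further: parasites grown with compound for 72 h before lysis and staining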
[18] = qHTS for differential inhibitors of proliferation of Plasmodium falciparum line HB3 (AID 1886); conditions: Potency: Plasmodium falciparum HB3 proliferation inhibition;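 further: parasites grown with compound for 72 h before SYBR Green readout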
[19] = qHTS Assay for Modulators of Human Peripheral Myelin Protein 22 (PMP22) Expression/Activity (AID 1967; active means well fitted curve in the direction sought with a large enough effect in the signal ratio; the % refers to the signal ratio)
How it was run: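 Quantitative HTS in a mouse Schwann cell line expressing dual click beetle luciferases: Pmp22 promoter (green) and control EF-alpha promoter (red). After 24h treatment, corrected green/red signal ratio gave %Activity relative to untreated cells.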

[20] = measured here: cell count channel max response
[21] = measured here: lipid channel max response

NCCS(=O)(=O)O
outcome [1]: inactive | outcome [2]: inactive | outcome [3]: inactive | outcome [4]: inactive | outcome [5]: inactive | Potency [6]: inactive | outcome [7]: inactive | activity change, negative = inhibition [8]: 4.96% (inactive) and -0.7% (inactive) | max response [8, 20]: -11.2% and -31.9% | max response [8, 21]: 15.8% and -31.4% | Potency [9]: inactive | Potency [10]: inactive | Potency [11]: inactive | Potency [12]: inactive | Potency [13]: inactive | Potency [14]: inactive | Potency [15]: inactive | Potency [16]: inactive | Potency [17]: inactive | Potency [18]: inactive | Potency [19]: inactive

Nc1nnc(-c2cccc(Cl)c2Cl)c(N)n1
outcome [5]: inactive | outcome [7]: inactive | activity change, negative = inhibition [8]: 1.91% (inactive) | max response [8, 20]: 18.9% | max response [8, 21]: 20.6% | Potency [9]: inactive | Potency [10]: inactive | Potency [11]: inactive | Potency [12]: inactive | Potency [15]: inactive | Potency [16]: inactive | Potency [17]: inactive | Potency [18]: inactive

CC(C)NCC(O)c1ccc(O)c(O)c1 (configuration not stated)
outcome [1]: inactive | outcome [2]: inactive | outcome [3]: inactive | outcome [4]: inactive | Potency [6]: inactive | outcome [7]: inactive | activity change, negative = inhibition [8]: 4.99% (inactive) and 0.312% (inactive) and 1.86% (inactive) | max response [8, 20]: 14.1% and -2.95% and -6.8% | max response [8, 21]: 18.9% and -2.86% and -5.68% | Potency [9]: inactive | Potency [10]: inactive | Potency [11]: inactive | Potency [12]: inactive | Potency [14]: inactive | Potency [16]: inactive

COc1cc2nc(N(C)CCCNC(=O)C3CCCO3)nc(N)c2cc1OC (configuration not stated)
activity change, negative = inhibition [8]: 3.93% (inactive) | max response [8, 20]: 5.38% | max response [8, 21]: 20.8%
